# Many of the other results were omitted from the sample, so hits are more common in it than they were.
# Dicer processing: inhibitors of human Dicer processing of pre-microRNA. Q9UPY3. cat-ELCCA pre-miR-21 Dicer processing, chemiluminescence; hits give high values. z-score at 25 µM. hit rate 6% among 47,000. AID 1347074; in the data active = z-score above about 3, passing the limit was not always enough;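 also: plate controls were vehicle for no effect and no enzyme for full effect; higher signal means more uncleaved substrate so more Dicer inhibition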
# Target sequence (Q9UPY3 whole entry, looked up): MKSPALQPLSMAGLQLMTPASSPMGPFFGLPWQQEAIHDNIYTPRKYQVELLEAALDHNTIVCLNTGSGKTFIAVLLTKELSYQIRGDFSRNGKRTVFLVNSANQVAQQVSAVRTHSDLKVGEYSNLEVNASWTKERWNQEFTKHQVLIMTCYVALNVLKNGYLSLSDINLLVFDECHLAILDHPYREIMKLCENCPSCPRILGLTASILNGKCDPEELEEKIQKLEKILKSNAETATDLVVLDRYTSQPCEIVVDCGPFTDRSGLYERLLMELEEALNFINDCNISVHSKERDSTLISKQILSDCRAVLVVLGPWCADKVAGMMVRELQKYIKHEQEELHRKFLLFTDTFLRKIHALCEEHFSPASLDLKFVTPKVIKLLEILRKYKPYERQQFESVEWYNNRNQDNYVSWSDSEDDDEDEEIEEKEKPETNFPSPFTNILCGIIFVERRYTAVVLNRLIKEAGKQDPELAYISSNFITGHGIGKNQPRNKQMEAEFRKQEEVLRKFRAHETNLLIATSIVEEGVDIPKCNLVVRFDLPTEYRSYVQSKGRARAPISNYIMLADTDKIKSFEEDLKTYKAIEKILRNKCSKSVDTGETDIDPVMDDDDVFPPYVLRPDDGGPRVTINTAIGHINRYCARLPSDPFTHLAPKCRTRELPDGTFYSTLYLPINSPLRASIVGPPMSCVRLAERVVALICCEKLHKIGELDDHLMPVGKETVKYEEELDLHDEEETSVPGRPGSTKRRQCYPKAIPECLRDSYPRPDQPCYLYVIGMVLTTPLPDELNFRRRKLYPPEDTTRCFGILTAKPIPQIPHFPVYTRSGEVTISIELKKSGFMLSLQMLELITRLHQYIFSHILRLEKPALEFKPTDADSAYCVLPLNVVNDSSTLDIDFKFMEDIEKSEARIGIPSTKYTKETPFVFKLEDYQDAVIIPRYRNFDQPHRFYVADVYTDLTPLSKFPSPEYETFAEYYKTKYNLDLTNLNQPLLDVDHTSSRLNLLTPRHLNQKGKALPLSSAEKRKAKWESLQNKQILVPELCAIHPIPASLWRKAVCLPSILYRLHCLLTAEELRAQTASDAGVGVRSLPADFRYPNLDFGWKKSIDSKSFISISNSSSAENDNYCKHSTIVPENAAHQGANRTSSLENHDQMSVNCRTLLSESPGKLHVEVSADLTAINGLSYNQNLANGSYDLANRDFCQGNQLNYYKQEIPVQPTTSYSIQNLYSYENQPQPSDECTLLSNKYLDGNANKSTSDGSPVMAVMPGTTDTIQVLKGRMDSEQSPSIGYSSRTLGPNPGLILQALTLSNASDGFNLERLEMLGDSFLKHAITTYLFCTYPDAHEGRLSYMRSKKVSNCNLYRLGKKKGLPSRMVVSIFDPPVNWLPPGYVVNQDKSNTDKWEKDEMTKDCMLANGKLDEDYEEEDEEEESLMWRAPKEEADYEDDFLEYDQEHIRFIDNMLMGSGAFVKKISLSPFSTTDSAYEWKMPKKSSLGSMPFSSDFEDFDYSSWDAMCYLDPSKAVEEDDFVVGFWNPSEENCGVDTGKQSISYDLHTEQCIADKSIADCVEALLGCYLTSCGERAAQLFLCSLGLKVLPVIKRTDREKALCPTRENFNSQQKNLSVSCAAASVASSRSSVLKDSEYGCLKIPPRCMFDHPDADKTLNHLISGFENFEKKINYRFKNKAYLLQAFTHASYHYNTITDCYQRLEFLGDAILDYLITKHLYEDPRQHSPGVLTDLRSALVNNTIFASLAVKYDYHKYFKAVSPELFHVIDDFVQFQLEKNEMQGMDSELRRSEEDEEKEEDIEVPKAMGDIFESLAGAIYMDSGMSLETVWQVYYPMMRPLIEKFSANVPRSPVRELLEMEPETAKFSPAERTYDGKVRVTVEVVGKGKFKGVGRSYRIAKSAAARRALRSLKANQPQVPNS
# Numbers without * were called inactive.
SMILES,Dicer processing
NC(N)=Nc1nc(-c2ccc(-c3ccccc3)cc2)cs1,2.5
O=C(NCc1ccc2c(c1)OCO2)N1CCOCC1,-1.5
CCOC(=O)C1=C(C)Nc2nc3ccccc3n2C1c1ccc(O)cc1 (configuration not stated),-0.38
Clc1ccccc1CN1C2=NCCCN2c2ccccc21,-0.48
CSc1nc2c(Cl)cccc2c2c1c(=O)n(Cc1ccccc1Cl)n2C,-2.2
CC(C)=NNC(=S)Nc1ccc(Cl)cc1,6*
COc1ccc(-n2c(-c3cc(-c4ccccc4)sc3N)n[nH]c2=S)cc1,5.4*
CCOC(=O)C(=O)N1c2ccccc2Sc2ccccc21,9.8
Cc1ccc2c(c1)c1c(n2CC(O)CNCc2ccccc2)C(=O)CCC1 (configuration not stated),-1.3
COc1ccc(S(=O)(=O)N2c3ccc(C)cc3C(C)=CC2(C)C)cc1,-1
O=S1(=O)/N=C(/O)c2ccccc2Sc2ccccc21,3.5*
CC(C)(C)OC(=O)NC(COCc1ccccc1)C(N)=O (configuration not stated),-0.63
N#CC(NCc1ccccc1)c1ccc(Cl)c(Cl)c1 (configuration not stated),-0.46
Cc1c(Cc2c(F)cccc2Cl)c(=O)oc2cc(OC(=O)c3ccco3)ccc12,0.42
CC(C(=O)NNC(=O)C(C)(C)C)n1nnc(-c2cc(C(F)(F)F)cc(C(F)(F)F)c2)n1 (configuration not stated),3.8*
Cc1occc1-c1nnc(SCC(=O)c2ccc3c(c2)OCCO3)o1,-2.8
COc1ccc(-c2cc(=O)c3c(O)c(OC)c(OC)cc3o2)cc1O,-1.1
Cc1ccc(N)c(C(=O)Nc2ccc(Cl)cc2)c1,5.1*
Oc1ccccc1-c1nc2ccccc2o1,-0.43
CCCn1c(SCCO)nc2ccccc21,0.15
COCCN1C(=O)c2oc3cc(C)c(C)cc3c(=O)c2C1c1ccc(OCCC(C)C)c(OC)c1 (configuration not stated),-1.6
O=C1CC(N2CCN(c3ccccc3)CC2)C=C1Nc1ccc(Cl)cc1 (configuration not stated),1.9
CC(=O)NN(C)c1ccc(C(F)(F)F)cc1[N+](=O)[O-],-0.3
CCOC(=O)c1c(C)nn(-c2ncccc2NC(=S)NCc2ccco2)c1C,-1.4
CSc1n[nH]c(-c2ccc(Cl)cc2)n1,-1.2
SMILES,Dicer processing
COc1cc2c(cc1C)C1CCC3(C)C(=O)CCC3C1CC2 (configuration not stated),-1.2
O=c1cc(CSc2ccc(Cl)cc2)[nH]n1-c1ccccc1,35
Cc1ccc(C(=O)O)cc1-n1cccc1,-0.63
O=C(/C(N=Nc1ccc(Cl)cc1Cl)=C(/O)c1cccs1)C(F)(F)F,0.69
COC(=O)CSc1sccc1[N+](=O)[O-],0.19
O=C(CSc1n[nH]c(-c2ccco2)n1)c1ccc(O)cc1O,10*
Cc1nonc1NC(=O)Nc1ccncc1,44
O=[N+]([O-])c1cc(Cl)ccc1S(=O)(=O)c1ccc(Cl)cc1,0.62
CCC(=O)Oc1c(C)cc(O)c2ccccc12,-1.2
CCN(CC)CCn1c(NCc2cc(OC)ccc2OC)nc2ccccc21,2.5
COc1ccccc1N1CCN(S(=O)(=O)c2cccc3ccccc23)CC1,3.3*
CC1=CC(C)(C)N(C(=O)NC2CCCCC2)c2cc(C)ccc21,-0.28
COc1ccccc1N1C(=O)C2C3C=CC(CC3)C2C1=O (configuration not stated),0.02
Cn1cnc([N+](=O)[O-])c1SCc1csc2ccccc12,-9.7
O=c1[nH][nH]c(=S)n1-c1ccc(Cl)c(Cl)c1,0.41
O=C1CSc2ccc(C(F)(F)F)cc2N1,-1
O=C(CSc1nccs1)N1CCN(c2ccccc2)CC1,-0.27
Cc1ccc(C(C)NC(=O)C(C)(C)C)c(C)c1 (configuration not stated),0.61
Cc1ccc2nc(-c3ccc(C)c(N)c3)oc2c1,1.5
CN(C(=O)c1ccccc1)C1CCCCC1,0.46
C=CCc1cccc(C2Nc3ccccc3NC3=C2C(=O)CC(C)(C)C3)c1O (configuration not stated),1.4
O=C(CSc1nc2ccccc2nc1N1CCCC1)Nc1ccc(Br)cc1,2.3
CC(C)(C)c1ccc(Oc2coc3cc(O)ccc3c2=O)cc1,-1.3
Cc1ccc(S(=O)(=O)Nc2ccc3oc(=O)sc3c2)c(C)c1,1.1
COc1ccc(C=C2CCC(=O)CC2)cc1,-1.6
CCOc1cccc2c1N(C(C)=O)C(C)(C)C(=S)C2=C1SC(C(=O)OC)=C(C(=O)OC)S1,0.96
CCOC(=O)C1=C(C)Nc2ncnn2C1c1cccc(O)c1 (configuration not stated),0.99
Cc1cc(Cl)ccc1Nc1nnns1,-1.2
CC(C)(C)SCCN=C(Nc1ccc(Cl)cc1)c1ccccc1Cl,-2.7
O=C(CN1C(=O)/C(=C\c2ccc(F)cc2)N=C1c1ccccc1)c1ccco1,3.8*

# Screens: PubChem BioAssay, Center for Chemical Genomics, University of Michigan
